Screens: PubChem BioAssay, National Center for Advancing Translational Sciences (NCATS)
HttQ103 aggreg = reduces HttQ103-GFP aggregates in PC12 cells. Potency, µM (top dose mostly 46.1 µM), inactives show top-dose activity change, negative = inhibition, most hits filed as inhibitors. 1.1% of 220,000 active. AID 1688. PC12 HttQ103-GFP aggregates, Acumen cytometry, 40 h; also: potency is read from the fitted curve at half-maximal effect; % is scaled to controls: 0 for no effect and ±100 for the full control effect; nearly all actives have a fitted effect of over 60% in size
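Aggregate formation scored by laser-scanning cytometer (488 excitation, 500–530 emission) in lysed PC12 cells expressing Q103-GFP after 100 nM tebufenozide induction; library tested in dose series, with ATPLite reagent added in the multiplex.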
ALDH1A1 inh = blocks purified human ALDH1A1 activity; Purified ALDH1A1, NADH fluorescence, propionaldehyde substrate; P00352; Potency, µM (top dose mostly 75.3 µM), for inactives: at the highest dose activity, negative = inhibition, hits mostly inhibitors; 7.3% of 220,000 active; active = well fitted inhibition curve with a large enough effect, not every such curve was filed as active; inconclusive = small, poorly fitted or top-dose-only effect, or another doubt; inactive = no such curve, though single readings can be large or run the other way;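 also: potency is read from the fitted curve at half-maximal effect; plate controls were no enzyme wells and a reference inhibitor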
Target sequence (P00352 whole entry, looked up): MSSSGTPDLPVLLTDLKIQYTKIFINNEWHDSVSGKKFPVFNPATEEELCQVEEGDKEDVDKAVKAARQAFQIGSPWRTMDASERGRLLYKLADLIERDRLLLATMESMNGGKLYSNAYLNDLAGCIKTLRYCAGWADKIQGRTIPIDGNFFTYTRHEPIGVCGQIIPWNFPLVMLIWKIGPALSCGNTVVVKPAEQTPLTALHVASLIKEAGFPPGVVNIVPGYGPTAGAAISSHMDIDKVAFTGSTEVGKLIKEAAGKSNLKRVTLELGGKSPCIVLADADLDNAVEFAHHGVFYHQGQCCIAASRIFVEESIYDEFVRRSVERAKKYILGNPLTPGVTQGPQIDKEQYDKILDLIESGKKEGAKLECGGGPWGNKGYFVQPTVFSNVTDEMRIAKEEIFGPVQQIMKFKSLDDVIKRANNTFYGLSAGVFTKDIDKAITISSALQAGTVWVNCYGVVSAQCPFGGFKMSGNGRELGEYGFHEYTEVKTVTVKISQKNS
HPGD block = blocks human HPGD enzyme activity; P15428; purified HPGD, NADH fluorescence kinetic, PGE2 substrate; Potency, µM, for inactives: at the highest dose activity change, negative = inhibition, usual class: inhibitors; 4.3% of 150,000 active; AID 894; active = well fitted inhibition curve with a large enough effect, not every such curve was filed as active; inconclusive = small, poorly fitted or top-dose-only effect, or another doubt; inactive = no such curve, though single readings can be large or run the other way; also: potency is read from the fitted curve at half-maximal effect; % is scaled to controls: 0 for no effect and ±100 for the full control effect
Target sequence (P15428 whole entry, looked up): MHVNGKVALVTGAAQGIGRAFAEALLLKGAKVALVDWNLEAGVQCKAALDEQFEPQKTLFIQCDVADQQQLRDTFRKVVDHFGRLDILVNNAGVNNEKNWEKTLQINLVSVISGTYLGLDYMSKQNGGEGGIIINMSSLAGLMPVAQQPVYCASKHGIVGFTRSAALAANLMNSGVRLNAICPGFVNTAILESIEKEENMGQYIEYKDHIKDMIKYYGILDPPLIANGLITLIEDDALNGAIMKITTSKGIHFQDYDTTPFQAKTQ
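NADH formation kinetics: reaction with 30 uM PGE2 and 1 mM NAD+ (final), 20 nM enzyme, Tris-HCl pH 8 with Tween 20, after 15 min compound preincubation at room temperature. Fluorescence change, last versus first of five reads.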
IMPase cell inh = membrane-permeable compound that blocks inositol monophosphatase | P97697 | CHO-M1 cells, IP1 accumulation, HTRF TR-FRET ratio | inhibition (IP1 accumulation), % at 46.1 µM | 120,000 tested, under 10 active | AID 901; active = well fitted curve in the direction sought with a large enough effect in the signal ratio, not every such curve was filed as active; inconclusive = small, poorly fitted or top-dose-only effect, or a change in a side signal; inactive = no such curve, though single readings can be large or run the other way; the % refers to the signal ratio;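 also: cells stimulated with carbachol in lithium chloride buffer; plate controls were DMSO basal wells for no effect and reference inhibitor wells for full effect; higher means more IMPase inhibition seen as more IP1 and lower FRET ratio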
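CHO-M1, 2000 cells/well, cultured 16–30 h; cpd up to 46 uM; carbachol (50 uM solution, stimulation buffer w/ 50 mM LiCl, pH 7.4), 30 min 37C; IP-One TR-FRET, 10 min RT; Ex 320/Em 665, 620; Hill-fit AC50.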
HTT ATP protect = cytoprotection in Huntington HTT-Q103 PC12 cell model; PC12 HTT-Q103 induced, cytoprotection, ATP luminescence, 40 h; Potency, µM (doses to about 56.4 µM), inactives show cytoprotection (ATP increase), actives largely listed as activators; 0.14% of 230,000 active; AID 1471; also: potency is read from the fitted curve at half-maximal effect; % of control where 0% means no effect; nearly all actives have a fitted effect of over 45% in size
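Huntington model: PC12 line, ecdysone-inducible HTTQ103 exon1–GFP, tebufenozide 100 nM. Test articles in a dose series. Endpoint luminescence from cellular ATP.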
IMPase Li cell = cell-permeable IMPase inhibitors with lithium potentiation; CHO-M1 cells, IP1 TR-FRET (IP-One), carbachol + lithium; Potency, µM (top dose mostly 59.4 µM), without a hit: top-dose activity, negative = IMPase inhibition, hits mostly inhibitors; 0.35% of 210,000 active;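 also: IP1 builds up when IMPase is blocked and the TR-FRET signal falls; potency is read from the fitted curve at half-maximal effect; plate controls were basal vehicle for no effect and high inhibitor control for full effect; nearly all actives have a fitted effect of over 50% in size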
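IP1 accumulation measured by competitive TR-FRET in lysed CHO-M1 cells after 30 min compound exposure at 37C, with a small lithium addition to potentiate weak responses. Hill-equation AC50 from ratio and donor-channel data.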
Starred values were filed as active, the others as inactive; ? = inconclusive; / = not tested or not shown; [ ] = another dose, or the depositor's remark. Only some compounds are listed: those with a hit (about 9.4% of all), similar ones and a draw of the others. Unless noted, calls follow the shape of the dose curve; as a rule, active = well fitted curve in the direction sought with a large enough effect; inconclusive = small, poorly fitted or top-dose-only effect, or another doubt; inactive = no such curve, though single readings can be large; an effect the other way counts as inactive or inconclusive.

SMILES | HttQ103 aggreg | ALDH1A1 inh | HPGD block | IMPase cell inh | HTT ATP protect | IMPase Li cell
Cc1cccc(-n2c(=O)c3c(n4cnnc24)-c2ccccc2CC32CCCCC2)c1 | 14% | 2% | -2% | 5 | -26% | 6%[38.3 µM]
COCC(O)CSc1c([N+](=O)[O-])nc(C)n1Cc1ccc(OC)c([N+](=O)[O-])c1 (stereo not drawn) | -5% | 25µM* | -4% | -1 | -5%[1.9 µM] | 4%
O=C(NCCCc1ccccc1)c1ccccc1O | 10µM* | ? | ? | 2 | -12%[10 µM] | 1%[38.3 µM]
CCOc1ccc(NC(=O)Cn2nnc3c(cnn3-c3ccc(F)cc3)c2=O)cc1 | -1% | 7.9µM* | / | / | -35% | -2%
COc1ccc(NC(=O)N2CCCC3(CCN(C(=O)c4cc(C(F)(F)F)cc(C(F)(F)F)c4)CC3)C2)cc1 | / | 2% | -7% | / | -11% | -21%
COCCNc1nc(C)nc2c1nc(-c1ccccc1)n2CCCN1CCCCC1C (stereo not drawn) | / | ? | ? | / | 7% | 8%
CN(CCOc1ccc(C[C@H](Nc2ccccc2C(=O)c2ccccc2)C(=O)O)cc1)c1ccccn1 | / | 6% | -15% | 6 | -17% | 16%
C(#Cc1ccccc1)C[N+]1(CC#Cc2ccccc2)CCCCC1 | -31%[9.22 µM] | -7% | / | / | -44%[10 µM] | 8%
O=C(O)C1CCN(C(=O)Cc2ccccc2)CC1 | -7%[9.22 µM] | 0% | / | / | 3%[10 µM] | -3%
Cc1cccn2c(=O)c3cc(C(=O)NCc4ccccc4)c(=N)n(CCOCCO)c3nc12 | / | / | / | -4 | / | /
Cc1c(C(=O)NNC(=S)Nc2cccc(Cl)c2)nnn1-c1ccccc1 | ? | 11µM* | -29% | / | / | -7%
COC(=O)c1cn(C)c2ccc(S(=O)(=O)N3CCCC3)cc2c1=O | -8% | ? | 8.9µM* | -9 | -33% | -1%[38.3 µM]
CCN(CC)C(=O)c1sc(NC(=O)C(C)Sc2nc(-c3ccccc3)cc(C(F)(F)F)n2)c(C(=O)OC)c1C (stereo not drawn) | / | / | / | 14 | / | /
CCOC(=O)C1(Cc2ccc(OC)cc2)CCN(C(=O)CN2CCN(CC)CC2)CC1 | 6% | 25µM* | / | / | -33% | 7%
O=C(/C=C/c1ccc(F)cc1)NCc1ccco1 | 6% | -3% | 25µM* | / | 1%[0.074 µM] | 0%
Cc1ccc2c(c1)c1c3n2CC(=C2C(=O)OC(C)(C)OC2=O)NC3CCC1 (stereo not drawn) | 4% | 10µM* | -17% | -7 | -30%[10 µM] | 8%[38.3 µM]
CCOC(=O)c1cc(C)n(-c2ccc(Cl)cc2)c1C | 4%[9.22 µM] | / | / | / | 16%[10 µM] | /
CCOC(=O)c1c(NC(=O)CS(=O)(=O)c2cn(CC)c3ccccc23)sc2c1CCCC2 | 8% | 13µM* | -19% | / | / | 7%
CC1CCCC(NC(=O)COC(=O)CCC2CCCC2)C1C (stereo not drawn) | -16% | 11µM* | ? | 3 | 3% | 25%[38.3 µM]
Cc1noc(NS(=O)(=O)c2ccc(NC(=O)CSc3nc4ccccc4s3)cc2)c1C | -16% | 10µM* | 28µM* | -3 | -2%[0.074 µM] | 13%[38.3 µM]
c1ccc(Cn2c(NCc3ccncc3)nc3ccccc32)cc1 | 6%[9.22 µM] | 25µM* | / | / | 15%[10 µM] | 6%
O=C(Nc1ccc(S(=O)(=O)NC2CCCCC2)cc1)c1ccc(Br)o1 | -31% | -7% | 14µM* | 3 | -9%[0.074 µM] | 21%[38.3 µM]
Cc1c(C(=O)O)cccc1-c1ccc(/C=C2/NC(=O)N(c3ccccc3)C2=O)o1 | 27%[9.22 µM] | 5.6µM* | / | / | 28%[10 µM] | 4%
COc1ccc(NC(=O)N2CC[C@@]3(CCCNC3)C2)cc1 | / | 14µM* | -4% | / | 0% | 20%
CC(C)=CCC1=C(O)[C@](O)(CC=C(C)C)C(=O)C(C(=O)CC(C)C)=C1O | / | -7% | -14% | / | -10% | -3%
SMILES | HttQ103 aggreg | ALDH1A1 inh | HPGD block | IMPase cell inh | HTT ATP protect | IMPase Li cell
CC1=C(Cl)C2=NS(=O)(=O)CCN2C=C1Cl | 0.11µM* | ? | / | / | / | -4%
CC(C)C[C@@H](CC(=O)N[C@@H](CCC(=O)O)CC(=O)O)NC(=O)[C@@H]1CNCC[C@H]1NC(=O)C[C@H](CCCN)NC(=O)C[C@H](Cc1ccccc1)NC(=O)[C@@H]1CCCC[C@H]1N | / | 5% | -11% | / | -1%[1.9 µM] | 1%
COC(=O)NNC(=O)CCCOc1ccc(Cl)cc1Cl | -6% | 2% | -18% | / | 7%[10 µM] | 5%
O=C(C1CCC(CNS(=O)(=O)c2cccc3cccnc23)CC1)N1CCc2ccccc21 (stereo not drawn) | ? | 1.3µM* | ? | 16 | -43% | -4%[38.3 µM]
NC1=C(c2ccc(F)cc2)C(=O)CS1 | ? | 20µM* | 6.3µM* | -8 | 6% | 17%[38.3 µM]
Cn1nc(C(=O)Nc2nc(-c3ccc(F)cc3)cs2)ccc1=O | 12%[9.22 µM] | / | / | / | 9%[10 µM] | /
CS/C(=C\[N+](=O)[O-])Nc1ccc(F)cc1 | ? | 16µM* | -13% | -23 | 1% | -10%[38.3 µM]
COCCn1c(SCC(=O)c2ccc3c(c2)OCCO3)nnc1C(C)C | 7% | 10µM* | -9% | 3 | -10%[10 µM] | 10%[38.3 µM]
COC(=O)c1c(NC(=S)Nc2cc(OC)c(Cl)cc2OC)sc2c1CCCCC2 | 0% | 6.3µM* | ? | / | 7%[10 µM] | -12%
Cc1ccccc1N1C(=O)CC(N2CCC(C(N)=O)CC2)C1=O (stereo not drawn) | -12% | ? | 7% | 4 | -9% | 22%[38.3 µM]
CN(C)c1ncc2nc(-c3ccccc3)c(=O)n(CCC#N)c2n1 | / | ? | / | / | -64% | -19%
O=C(/C=C/c1ccco1)N1CCN(C/C=C/c2ccccc2)CC1 | 13% | 13µM* | -23% | 7 | 21%[10 µM] | 17%
CS(=O)(=O)c1nc(-c2ccc(Br)cc2)cc(-c2ccccc2)c1C#N | -96% | ? | -2% | ? | -127% | -30%[38.3 µM]
CCC(=O)Nc1cccc(NC(=S)NC(=O)c2ccccc2)c1 | -5% | ? | -7% | / | 14%[10 µM] | -1%
O=C(CCc1nc2ccccc2n1-c1ccccc1)NCCO | -11% | -8% | -1% | / | 5%[10 µM] | 4%
COc1ccccc1CN1CC[C@@]2(CCCN(C(=O)c3cccc(F)c3)C2)C1 | / | ? | -5% | / | 18% | 5%
O=C(NC1CCCc2ccccc21)C1CCN(S(=O)(=O)c2ccccc2F)CC1 (stereo not drawn) | 6% | ? | -13% | / | -11%[10 µM] | -4%
C=C1CCC2[C@](C)(CO)[C@H](O)CC[C@@]2(C)[C@@H]1C/C=C1/C(=O)OC[C@H]1O (stereo partly drawn) | / | 6% | -7% | / | 7.1µM* | 10%
c1ccc(-n2c(-c3ccncc3)nnc2-c2cccs2)cc1 | -10% | -7% | -23% | -3 | -13% | 5%[38.3 µM]
